Bioassay records deposited in PubChem by several laboratories.
Sampled rows, rich in hits. Any-hit rate of the full collection: about 27%.
CYP2C19 activ: increases human CYP2C19 enzyme activity; P33261; recombinant CYP2C19, luciferin-H EGE luminescence; hits give high values; 0 = fully inhibited enzyme, 1 = untreated enzyme; activation factor at 5 µM; 96,000 tested, under 10 active; AID 1025;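 active = activation factor of at least 2 at 5 µM in the primary screen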;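 note: 0 = wells with 2.5 mM tranylcypromine and 1 = vehicle-only wells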
EphB4 ephrin blk: EphB4-ephrin-B2 interaction antagonism; inhibition, % at 7 µM; hit rate 0.15% among 97,000; AID 720; P54760; EphB4 LBD / TNYL-RAW-Alexa532 peptide, fluorescence polarization;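 active = inhibition above the screen-wide mean inhibition plus 3 SD, cut at about 15% in these data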;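 note: 0% = DMSO wells and 100% = excess unlabeled TNYL-RAW peptide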
CYP2C9 inh: human CYP2C9 inhibition. inhibition, % at 5 µM. hit rate 20% among 96,000. AID 777. P11712. CYP2C9 Supersomes, luciferin-H conversion, luminescence;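 active = blocking of liver enzyme CYP2C9 beyond about 50% at 5 µM, limit read from the data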
Target sequence (P11712 whole entry, looked up): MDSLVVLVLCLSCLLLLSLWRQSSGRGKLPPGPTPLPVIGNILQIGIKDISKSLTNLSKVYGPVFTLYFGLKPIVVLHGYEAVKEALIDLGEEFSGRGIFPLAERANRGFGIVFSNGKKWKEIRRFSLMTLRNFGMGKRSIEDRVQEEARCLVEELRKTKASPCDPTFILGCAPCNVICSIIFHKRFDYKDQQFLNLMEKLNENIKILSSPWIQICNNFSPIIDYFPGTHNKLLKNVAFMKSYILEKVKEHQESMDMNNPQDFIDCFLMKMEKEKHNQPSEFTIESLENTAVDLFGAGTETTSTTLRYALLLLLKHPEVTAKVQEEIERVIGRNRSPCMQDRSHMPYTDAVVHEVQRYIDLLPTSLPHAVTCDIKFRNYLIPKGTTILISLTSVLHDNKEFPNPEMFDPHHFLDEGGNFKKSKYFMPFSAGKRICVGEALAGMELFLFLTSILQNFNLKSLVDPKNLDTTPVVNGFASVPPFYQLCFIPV
CYP2C19 inh: inhibitors of human CYP2C19; P33261; CYP2C19 Supersomes, luciferin-H EGE luminescence, 30 min; inhibition, % at 5 µM; hit rate 21% among 96,000;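 active = CYP2C19 inhibition above a set limit at 5 µM in the primary screen, cut at about 50% in these data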;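 note: plate controls were negative control wells for no effect and 2.5 mM tranylcypromine positive control for full effect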
CYP2C9 act: increases human cytochrome P450 2C9 activity. P11712. recombinant CYP2C9, luciferin-H conversion, luminescence; hits give high values; factor 1 = untreated enzyme, 0 = blocked. activation factor at 5 µM. hit rate 1.4% among 96,000;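 active = activation factor of 2 or more for CYP2C9 at a 5 µM dose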;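 note: 0 = sulfaphenazole-blocked wells and 1 = vehicle-only wells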
Numbers without * were called inactive; · = no result given.

SMILES	CYP2C19 activ	EphB4 ephrin blk	CYP2C9 inh	CYP2C19 inh	CYP2C9 act
COc1ccc(NC(=O)c2cccnc2)c(OC)c1	0.7	-5.8	14.3	34.8	0.9
CCOc1ccc(S(=O)(=O)NCCN2CCOCC2)c2ccccc12	0.2	3.0	-24.2	76.2*	1.2
Cc1ccc(C(=O)Nc2sc3c(c2C(=O)NCc2ccco2)CCCC3)cc1	0.9	2.1	65.1*	8.5	0.3
Cc1ccccc1Cn1ccc(NC(=O)CCSc2nc(-c3ccco3)cc(C(F)(F)F)n2)n1	0.2	1.1	85.3*	78.8*	0.1
O=C(NCCOC12CC3CC(CC(C3)C1)C2)c1cccc(Br)c1	0.3	-1.0	29.5	71.7*	0.7
CCN(CCCNC(=O)CN(C)S(=O)(=O)c1cccc2nsnc12)c1ccccc1	0.6	-3.8	74.4*	37.4	0.3
CC1=CCC(C(=O)N/N=C/c2cccs2)C(c2ccc(F)cc2)C1 (stereo not given)	0.6	5.7	44.0	39.3	0.6
O=C(NCc1ccccc1)c1onc(CSc2ccc(F)cc2)c1C(=O)NCCCN1CCOCC1	0.6	-1.7	39.4	43.9	0.6
Cc1ccc2nsnc2c1S(=O)(=O)NC1CC1	·	0.0	·	·	·
O=C(Cc1c(F)cccc1Cl)Nc1cccnc1	0.6	-7.3	5.8	39.2	0.9
FC(F)(F)c1cccc(Cn2nnnc2-c2ccc(Cl)cc2)c1	0.1	1.9	61.3*	92.3*	0.4
CN(CC(=O)NCc1ccc(Cl)cc1)S(=O)(=O)c1cccc2cccnc12	0.5	-5.4	-72.0	45.2	1.7
COc1cccc(C2=NOC(C(=O)N3CCN(c4ccccc4)CC3)C2)c1OC (stereo not given)	·	-5.4	·	·	·
CSc1ccc(CNc2cccc3ccccc23)cc1	0	-4.2	13.2	98.4*	0.9
O=C(CSc1ncc(C(F)(F)F)cc1Cl)N1CCN(S(=O)(=O)c2ccc(Cl)cc2)CC1	0.2	-0.7	-56.9	78.8*	1.6
CCn1nccc1C(=O)Nc1ccc(Cl)cn1	0.4	10.7	22.5	58.6*	0.8
CCOc1ccccc1NC(=O)C1CCN(S(=O)(=O)c2c(C)noc2C)CC1	0.8	0.9	-39.7	18.4	1.4
O=C1NCC2=C1C(c1ccc(Br)cc1)Nc1ccccc1N2 (stereo not given)	0.8	-0.9	54.9*	21.6	0.5
c1ccc(NC(=NCc2ccco2)c2ccccc2)cc1	0.9	2.1	19.4	8.2	0.8
COc1cc(OC)c(C#N)c(S(=O)(=O)Cc2ccccc2)c1	0	8.8	-43.7	96.2*	1.4
CN(C)C(=O)c1cc(F)ccc1Sc1cc(Cl)ccc1Cl	0	-0.6	49.8	97.9*	0.5
Cc1ccc2cc(CN(Cc3nnnn3Cc3ccco3)CC3CCCO3)c(=O)[nH]c2c1C (stereo not given)	0.2	·	86.2*	82.2*	0.1
COc1ccc(-n2ncc3c(=O)n(CC(=O)N4c5ccccc5CC4C)cnc32)cc1 (stereo not given)	·	1.5	·	·	·
O=C(c1ccc(Nc2cccc(C(F)(F)F)c2)nc1)N1CCCC1	0.4	-4.7	66.5*	59.7*	0.3
O=C(NCc1ccco1)C1CCN(c2nnc(-n3cccc3)s2)CC1	0.6	·	40.0	41.9	0.6
SMILES	CYP2C19 activ	EphB4 ephrin blk	CYP2C9 inh	CYP2C19 inh	CYP2C9 act
CCCCOc1ccc(C(O)(CC)CCN2CCOCC2)cc1 (stereo not given)	·	-3.5	·	·	·
Cn1c(SCc2ccc(C#N)cc2Cl)nc2ccccc21	0.4	5.5	32.9	56.8*	0.7
Cc1cccc(-n2ccnc2SCC(=O)Nc2ccc3c(c2)OCCO3)c1	0.6	-6.3	69.5*	44.9	0.3
COc1ccc(NC(=O)c2ccco2)cc1NC(=O)c1cccc(OC(C)C)c1	0.4	-11.0	44.0	63.7*	0.6
CCOc1ccc(NC(C)c2cc(Cl)ccc2O)cc1 (stereo not given)	0.4	-6.0	79.1*	62.3*	0.2
NC(=NC1CCCCC1)c1ccc([N+](=O)[O-])cc1	1	7.1	6.8	-4.9	0.9
COc1ccc(-c2nnc(SCc3nc4ccccc4s3)n2C(C)C)cc1	0.1	2.3	39.1	92.8*	0.6
O=C(COC(=O)C1CCN(S(=O)(=O)c2cccc3cccnc23)CC1)c1ccc([N+](=O)[O-])cc1	1.1	0.5	-50.8	-8.9	1.5
CCOc1cc(/C=N/NS(=O)(=O)c2ccccc2)ccc1OS(=O)(=O)c1ccc(C)cc1	0	-1.9	100.3*	99.2*	0
COc1ccc(OC)c(S(=O)(=O)Nc2c(F)cccc2F)c1	0.7	-0.8	-19.6	25.9	1.2
Nc1c(C(=O)NCc2ccco2)c2nc3ccccc3nc2n1CCc1ccc(F)cc1	0.6	1.5	58.0*	42.6	0.4
O=C(c1noc2c1CCCC2)N1CCN(c2ccccc2)CC1	1	·	4.9	-4.0	1
CCN(CC(=O)NCc1ccccn1)S(=O)(=O)c1ccc(Cl)cc1	0.6	5.2	5.4	40.3	0.9
c1ccc(-c2ccc(-c3csnn3)cc2)cc1	0.8	0.6	9.8	16.0	0.9
CC(=O)Nc1ccc(S(=O)(=O)CCC(=O)O)cc1	·	-1.6	·	·	·
CC(=O)c1cccc(S(=O)(=O)N(CCCO)Cc2cc3ccc(C)cc3[nH]c2=O)c1	1	1.0	70.9*	-0.4	0.3
C/C(N)=C(/C#N)C(=O)CSc1ncnc2ccccc12	0.3	·	2.2	70.7*	1
CCOC(=O)c1cnc(SC)nc1Oc1cccc(NS(=O)(=O)c2ccccc2)c1	0.8	-1.0	82.4*	17.9	0.2
N#CC1=C(N)NC(SCc2ccc(Br)cc2)=C(C#N)C12CCCCC2	·	6.2	·	·	·
C=CCNC(=O)CSc1nnc(-c2cccs2)o1	1	4.7	13.4	4.5	0.9
N=c1c2c(-c3ccccc3)c(-c3ccccc3)n(Cc3ccco3)c2ncn1CCN1CCOCC1	0.8	2.4	15.5	21.2	0.8
CCN(CC)S(=O)(=O)c1ccc(Cl)c(C(=O)Nc2nncs2)c1	1	0.7	32.3	-4.1	0.7
Cc1nc(NC2=NCN(CCN3CCOCC3)CN2)nc2c(C)cccc12	·	0.2	·	·	·
CCCc1nc2ccccc2c(=O)n1/N=C/c1ccccc1O	0.4	-2.2	86.3*	61.9*	0.1
CCc1nccn1S(=O)(=O)c1ccc(Br)cc1Br	0.1	·	58.7*	91.9*	0.4
CCOC(=O)Cc1csc(NC(=O)COc2ccc3ccccc3c2)n1	0.5	3.6	46.9	52.7*	0.5
COc1ccc(C(=O)NNC(=O)Cc2ccc(-c3ccccc3)cc2)cc1OC	1.1	5.1	-23.5	-12.8	1.2
